Data as given in PMC4336329 (PLoS ONE, 2015).
Among all 310,000 compounds or so, about 14,000 (4.5%) showed an effect of 50% or more. The effect is printed as a negative number. The list comes from a sample in which strong results are over-represented; it also holds similar structures and randomly drawn compounds.

Each compound was assayed against human ether-à-go-go-related gene (hERG) potassium channel (human, UniProt Q12809) (assay: primary screen, population patch clamp on CHO cells stably expressing hERG; higher = less effect of the substance).
Chain of human ether-à-go-go-related gene (hERG) potassium channel (Q12809 whole entry, looked up): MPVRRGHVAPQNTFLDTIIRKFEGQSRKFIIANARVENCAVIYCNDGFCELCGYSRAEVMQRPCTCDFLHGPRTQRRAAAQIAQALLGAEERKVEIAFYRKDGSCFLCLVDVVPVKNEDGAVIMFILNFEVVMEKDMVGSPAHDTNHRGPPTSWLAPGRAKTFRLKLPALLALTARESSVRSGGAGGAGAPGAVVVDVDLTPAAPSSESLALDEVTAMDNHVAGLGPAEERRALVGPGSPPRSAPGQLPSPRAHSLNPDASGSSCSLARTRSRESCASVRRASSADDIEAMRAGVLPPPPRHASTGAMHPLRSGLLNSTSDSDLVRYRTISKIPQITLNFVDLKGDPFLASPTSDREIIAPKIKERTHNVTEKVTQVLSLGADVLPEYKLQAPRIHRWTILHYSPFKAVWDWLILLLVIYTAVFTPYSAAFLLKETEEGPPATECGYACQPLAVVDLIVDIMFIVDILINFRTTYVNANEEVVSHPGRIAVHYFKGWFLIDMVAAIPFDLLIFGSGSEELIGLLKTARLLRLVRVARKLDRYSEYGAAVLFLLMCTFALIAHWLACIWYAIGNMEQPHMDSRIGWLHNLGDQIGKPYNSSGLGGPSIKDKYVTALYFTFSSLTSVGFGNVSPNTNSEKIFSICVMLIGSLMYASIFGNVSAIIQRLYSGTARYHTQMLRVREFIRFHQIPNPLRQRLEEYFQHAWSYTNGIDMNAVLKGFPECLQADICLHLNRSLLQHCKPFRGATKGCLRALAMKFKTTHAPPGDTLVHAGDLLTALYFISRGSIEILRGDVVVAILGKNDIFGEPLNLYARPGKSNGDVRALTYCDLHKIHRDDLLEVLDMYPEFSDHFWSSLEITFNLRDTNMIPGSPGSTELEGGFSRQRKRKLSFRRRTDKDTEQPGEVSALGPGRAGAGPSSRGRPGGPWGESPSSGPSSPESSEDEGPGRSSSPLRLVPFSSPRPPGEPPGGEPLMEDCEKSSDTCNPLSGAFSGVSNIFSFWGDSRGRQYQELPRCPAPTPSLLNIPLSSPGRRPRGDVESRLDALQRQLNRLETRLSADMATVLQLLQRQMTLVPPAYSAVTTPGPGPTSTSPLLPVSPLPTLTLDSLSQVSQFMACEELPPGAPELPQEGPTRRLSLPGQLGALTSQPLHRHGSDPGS
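Note: peak tail current of the secondary pulse compared with the same well before compound.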

Row | SMILES | hERG current change (%, negative = inhibition) at 10uM [%]
1 | COC(=O)c1cccnc1-n1c(=O)c2cccnc2n(Cc2ccc(Cl)cc2)c1=O | -26.6
2 | Cc1cc(Cl)ccc1C(=O)C1CCCN(C(=O)c2cnn(C(C)C)c2)C1 (stereo not drawn) | -17.7
3 | COc1ccccc1-c1cc(C(F)(F)F)nc(S(=O)(=O)CCCC(=O)N2CCOCC2)n1 | 2.47
4 | CC(=O)NS(=O)(=O)c1ccc(NC(=O)c2ccc(S(=O)(=O)N3CCCC3)cc2)cc1 | -0.257
5 | COc1cc(C)c(Br)cc1S(=O)(=O)N1CCCC1 | -22.1
6 | Cc1ccccc1C1c2[nH]c3ccccc3c2CCN1CCCn1cccn1 (stereo not drawn) | -20.3
7 | Cc1ccc(NCc2cccnc2)cc1 | 2.82
8 | O=C(NCc1cccs1)C1CCN(S(=O)(=O)c2cccs2)CC1 | -32.1
9 | COc1ccccc1C(=O)Nc1ccnn1C1CCN(Cc2ncc[nH]2)CC1 | -16.3
10 | Cl.O=C(COc1ccc(Cl)cc1)NC1CN2CCC1CC2 (stereo not drawn) | -35.1
11 | C#Cc1ccc(CN2CCN(CCCc3ccccc3)C(CCO)C2)cc1 (stereo not drawn) | -69.8
12 | CC(C)(C)OC(=O)N1CC(O)CC1C(=O)OCC(=O)c1ccc(-c2ccccc2)cc1 (stereo not drawn) | 32
13 | COc1cc(OC)cc(C(=O)N2CCC(C(=O)c3ccc(F)cc3)CC2)c1 | -30.8
14 | CN(CC(=O)N1CCCc2c1c(=O)oc1ccc(O)cc21)Cc1ccccc1 | -67.4
15 | CN(C1CCCC1)C1CCN(C(=O)CNC(=O)/C=C/c2ccc(F)cc2)CC1 | -62.6
16 | O=C(/C=C/c1ccccc1[N+](=O)[O-])N1CCN(c2ccc(F)cc2)CC1 | -56.5
17 | Cc1ccc(-n2ncc3ccccc3c2=O)cc1Cl | -3.72
18 | CCOC(=O)c1c(-n2c(C)cc(C=C3C(=O)NC(=S)NC3=O)c2C)sc2c1CCCC2 | -5.55
19 | CC(C)NCc1cc(Br)ccc1OCc1ccccc1.Cl | -61.8
20 | COc1ccc(CNc2ccc3c(c2)nc(C)n3C)cc1 | -31.9
21 | COc1ccc(F)cc1C(=O)C1CCCN(C(=O)CSc2ccccn2)C1 (stereo not drawn) | -7.26
22 | CCOC(=O)c1c(CN(C)C)n(C)c2ccc(OC(C)=O)cc12.Cl | -41.3
23 | COc1ccc(C2c3c(ncn(CCN4CCOCC4)c3=N)Oc3ccc4ccccc4c32)cc1OC (stereo not drawn) | -16.6

Row | SMILES | hERG current change (%, negative = inhibition) at 10uM [%]
24 | Cc1ccc(C(c2sc3nc(C)nn3c2O)N2CCN(C(=O)c3ccco3)CC2)cc1 (stereo not drawn) | -31.4
25 | COc1ccc(CCn2c(=N)c(C(=O)NCC3CCCO3)cc3c(=O)n4ccccc4nc32)cc1 (stereo not drawn) | -77.9
26 | Cc1nn(C)c(C)c1NS(=O)(=O)c1ccccc1Cl | 4.16
27 | O=C(O)CCCCC1SCC2NC(=O)NC21 (stereo not drawn) | 3.46
28 | Cc1ccc(C(=O)N/C(=C\c2ccc(-c3cc(Cl)ccc3Cl)o2)C(=O)NCc2cccnc2)cc1 | 2.81
29 | Cc1ccc2nsnc2c1S(=O)(=O)Nc1ccccc1C(=O)O | -7.06
30 | CN(CC(=O)Nc1cccc(F)c1)C(=O)c1ccc(N2CCCC2)c([N+](=O)[O-])c1 | -46.7
31 | CC1(C)CC2CC(C)(CN2CC(O)COc2ccccc2)C1.O=C(O)C(=O)O (stereo not drawn) | -41.5
32 | Cc1ncc([N+](=O)[O-])n1CCOC(=O)Nc1ccc(Cl)c(Cl)c1 | 1.07
33 | Cc1ccc(NC(=O)COc2ccc(Br)cc2C)cc1 | 0.803
34 | COC(=O)c1c(NC(=O)Cc2ccccc2)sc2c1CCN(C(C)C)C2.Cl | -61.4
35 | COc1ccc(C)cc1S(=O)(=O)NCC(c1ccco1)N1CCc2ccccc2C1 (stereo not drawn) | -62.8
36 | COc1ccc(CCNC(=O)CS(=O)(=O)Cc2nc(-c3ccccc3Cl)oc2C)cc1OC | -3.23
37 | CCOC(=O)C1CCN(C(=O)C2CCN(S(=O)(=O)c3cc(Cl)ccc3Cl)CC2)CC1 | -30.1
38 | Cl.OC(CCCN1CCCCC1)(c1ccccc1)c1ccccc1 | -44
39 | CCN(CCO)C(=O)C12CCC(C)(C(=O)C1)C2(C)C (stereo not drawn) | -9.66
40 | C=C1c2ccccc2NC(=S)N1Cc1ccc2c(c1)OCO2 | 27.5
41 | CC(=O)NNC(=O)c1csc(Cc2c(Cl)sc3ccc(Cl)cc23)n1 | -19.6
42 | COC(=O)c1ccc(C(=O)NC2CCCc3c2cnn3-c2ccc(C)c(C)c2)cc1 (stereo not drawn) | 6.54
43 | CC1=C(C(=O)OCC2CCCO2)C(c2ccc(Cl)c(Cl)c2)NC(=O)N1 (stereo not drawn) | 11.4
44 | O=C(Nc1ccc(Cl)cc1C(=O)c1ccccc1)c1ccccc1 | 3.76
45 | Cc1cc(C)n2nc(C(=O)OCC(=O)Nc3ccc4c(c3)OCCO4)nc2n1 | 3.56
